Source: PubChem BioAssay AID1508619 (National Center for Advancing Translational Sciences (NCATS), 2020)
Results filed as inconclusive are left out. Where a call stands in place of a potency, no number is given. Active and inactive are the calls of the source. Calls follow the shape of the dose curve; as a rule, active = well fitted inhibition curve with a large enough effect; inconclusive = small, poorly fitted or top-dose-only effect; inactive = no such curve, though single readings can be large or run the other way.

Assay: Counterscreen qHTS for Identification of Calcium Integrin Binding Protein 1 (CIB1) Competitor
Details: series mostly up to 114 µM
Source text: Assay Provider: Ulhas P. Naik, PhD
Sidney Kimmel Medical College
Thomas Jefferson University, Philadelphia, PA
Primary function of platelets is to maintain hemostasis. At the site of vascular injury, platelets adhere to adhesive proteins such as collagen and von Willebrand factor. Adherent platelets are activated and generate soluble platelet agonists such as thrombin, ADP and thromboxane A2. Following exposure of circulating platelets to these agonists, results in platelet shape change, granule secretion and activation of platelet integrin alphaIIb-beta3. Ligand binding to activated integrin alphaIIb-beta3 triggers outside-in signaling, leading to platelet aggregation, stabilization of platelet plug, and clot retraction. Upon atherosclerotic plaque rupture also causes platelet plug formation, which underlies a number of cardiovascular diseases such as myocardial infraction and stroke. A number of anti-platelet drugs such as aspirin, clopidogrel, prasugrel, vorapaxar, and eptifibatide are currently available to prevent the thrombotic complications. However, these anti-platelet agents have several limitations including inherent variability in individual responses, developing resistance, and serious bleeding side effects. For these reasons they are not suitable for long-term protection. Based on the experiences with current anti-platelet drugs, it appears that the most useful therapeutic approach is to intersect the secondary responses such as integrin outside-in signaling or recruitment of platelets by TxA2 and secreted ADP. Compounds, which can largely preserve the primary hemostatic function of platelets but inhibit secondary response will be most desired therapeutic agents for treatment of cardiovascular disease.
CIB1 is a calcium integrin binding protein, which specifically interact with the alphaIIb subunit of integrin alphaIIb-beta3. Binding of CIB1 to alphaIIb regulates the outside-in signaling in platelets, which is needed for thrombus stabilization and thrombus growth. […] Therefore, we propose that discovery of a small molecule that can prevent the association of CIB1 and alphaIIb-beta3 will be a potential anti-platelet agent that can block the thrombus formation without undue effect on hemostasis.
To develop fluorescence polarization (FP) assay using fluorescently labeled alphaIIb peptide and CIB1 protein. Using FP assay characterize the binding affinity, competitive inhibition, and acceptable Z factor (0.5 to1) in order to perform the HTS to identify small molecule compound that can prevent CIB1 binding to platelet integrin alphaIIb-beta3. Active compounds were re-acquired and validated using confirmatory and counterscreens (using 100 nM scrambled peptide).
[1] Naik MU, Nigam A, Manrai P, et al. CIB1 deficiency results in impaired thrombosis: the potential role of CIB1 in outside-in signaling through integrin alpha IIb beta 3. J Thromb Haemost. 2009;7(11):1906-1914. doi:10.1111/j.1538-7836.2009.03581.
SEQUENCE No. (1, 2, 3, etc.); […] (e.g., Cells, Incubation, Reagent, etc.); VALUE and DESCRIPTION.
1; Reagent; 3 uL; Protein or buffer (4/3x)
2; Compound; 46 nL; Control inhibitor / compound library
3; Time; 15 min; Room temperature incubation
4; Reagent; 1 uL; Fluorescent labeled peptide (4x)
5; Time; 1000 rpm; Centrifuge
6; Time; 15 min; Room temperature incubation
7; Detection; Ex 480/ Em 540; ViewLux Fluorescence Read
NOTES (numbers refer to sequence above)
1; Protein Mixture: C1B1-GST (final concentrations of 1 uM). Buffer composition: 5 mM HEPES pH 7.4, 125 mM NaCl, 5 mM CaCl2, 0.01% Tween20.
2; Control Inhibitor: unlabeled peptide (final concentration range 17.4 nM to 572 uM). Compound Library final concentration range 18.3 nM to 114 uM.
3; Room temperature incubation.
4; Fluorescent Labeled Peptide: FITC-alphaIIb (final concentration of 100 nM). Sequence of Scrambled peptide: Acetyl-[…]-FITC (purity is 95.37%).
6; Room temperature incubation.
[…]
Potency is read from the fitted curve at half-maximal effect.

| SMILES | Potency |
| --- | --- |
| COc1nn(CSP(=S)(OC)OC)c(=O)s1 | inactive |
| O=c1c(C2CC(c3ccc(-c4ccc(Br)cc4)cc3)Cc3ccccc32)c(O)sc2ccccc12 (stereo not given) | inactive |
| CC1=C(O)C(=O)C=C2C1=CC=C1[C@@]2(C)CC[C@@]2(C)[C@@H]3C[C@](C)(C(=O)O)CC[C@]3(C)CC[C@]12C | 44.7 µM (active) |
| CN(C)C(=S)SSC(=S)N(C)C | inactive |
| O=C1C(I)=CC(=C(c2cc(I)c(O)c(I)c2)c2ccccc2C(=O)O)C=C1I | inactive |
| CN(C)CCc1c[nH]c2cccc(O)c12 | 89.1 µM (active) |
| S=C(SSC(=S)N1CCCCC1)N1CCCCC1 | inactive |
| C[CH2][Hg][S]c1ccccc1C(=O)O | inactive |
| N[C@@H](Cc1ccc(Oc2cc(I)c(O)c(I)c2)c(I)c1)C(=O)O | inactive |
| Cc1ccc([N+](=O)[O-])[c]2c1[O][Hg]2 | inactive |
| O=C1OC(c2ccc(O)c(S(=O)(=O)O)c2)(c2ccc(O)c(S(=O)(=O)O)c2)c2c(Br)c(Br)c(Br)c(Br)c21 | inactive |
| COC[C@H]1OC(=O)c2coc3c2[C@@]1(C)C1=C(C3=O)C2CCC(=O)[C@@]2(C)C[C@H]1OC(C)=O (stereo not given in full) | inactive |
| CCCCCCCCCCCCCCCC[N+](C)(C)C | inactive |
| O=c1oc2ccccc2c(O)c1C(CC(O)c1ccc(-c2ccc(Br)cc2)cc1)c1ccccc1 (stereo not given) | inactive |
| CC(=O)[O][Hg][c]1ccccc1 | inactive |
